# This is a sample that favours compounds with a hit; in the whole collection about 3.5% have one here.
# GPR151 ag – human GPR151 activation; hit rate 1% among 650,000; AID 1508602; activation, % at 11.2 µM; PathHunter beta-arrestin GPR151 cells, luminescence; in the data active means activation above about 4.9%;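 further: 0% = median of compound wells and 100% = cells with positive control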
# Target sequence (Q8TDV0 whole entry, looked up): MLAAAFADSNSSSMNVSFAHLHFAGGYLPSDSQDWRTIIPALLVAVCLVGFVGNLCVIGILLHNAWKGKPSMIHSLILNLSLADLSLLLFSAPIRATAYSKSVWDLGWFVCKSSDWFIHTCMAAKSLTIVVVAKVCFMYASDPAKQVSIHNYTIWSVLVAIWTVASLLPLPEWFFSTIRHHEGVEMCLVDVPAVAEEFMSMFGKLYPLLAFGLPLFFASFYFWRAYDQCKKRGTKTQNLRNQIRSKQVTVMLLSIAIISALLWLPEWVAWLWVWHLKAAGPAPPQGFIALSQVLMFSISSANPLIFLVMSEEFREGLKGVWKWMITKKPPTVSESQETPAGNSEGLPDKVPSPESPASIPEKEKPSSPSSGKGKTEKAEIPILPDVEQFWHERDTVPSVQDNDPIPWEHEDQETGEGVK
# MITF primary – inhibitors of human MITF; O75030; AlphaScreen MITF homodimerization, bead proximity signal; inhibition, % at 2.6 µM; hit rate 0.91% among 650,000; AID 1259374; in the data active means inhibition above about 50%;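 further: 0% = vehicle wells with protein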
# TEAD-YAP inh – TEAD-YAP interaction inhibition. HEK-TIYL cells, TEAD-Gal4/YAP UAS-luciferase luminescence. inhibition, % at 9.12 µM. hit rate 1.4% among 640,000. AID 1259422; in the data active means inhibition above about 32%;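 further: 0% = median of test compound wells and 100% = reference inhibitor wells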
# FBW7 act – activators of human E3 ligase FBW7; hit rate 0.13% among 650,000; normalized activity (activation), % at 26.1 µM; AlphaScreen FBW7–phospho-cyclin E peptide binding, activator screen; in the data active means normalized activity above about 1.9%;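 further: purified mutant Fbw7 with reduced substrate affinity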
# GPR151 conf act – confirmation of human GPR151 activators; GPR151 PathHunter beta-arrestin cells, luminescence, 90 min; % of EA-reagent control over plate median; activation, % at 11.2 µM; 6,700 tested, under 10 active; shares compounds with GPR151 ag;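 active means mean percent activation across replicates above the confirmation screen cutoff of 4.91%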
# GPR119 ag – GPR119 activation, counter-screen for GPR151 activators; shares compounds with GPR151 ag; GPR119 PathHunter beta-arrestin cells, luminescence, 90 min; 0 = compound-well median, 100 = enzyme-acceptor control; activation, % at 11.2 µM; hit rate 0.3% among 6,700; AID 1508611;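 active means mean percent activation in the counterscreen above 29.09%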;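 further: counterscreen on off-target GPR119 to flag nonselective hits from the GPR151 activator screen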
# The depositor's hits bear a star; · = no result given; ! = a repeat was not active.
SMILES,GPR151 ag,MITF primary,TEAD-YAP inh,FBW7 act,GPR151 conf act,GPR119 ag
CCC(C)N1C(=O)N(c2cccc(Cl)c2)C(n2oc(=O)n(-c3cccc(Cl)c3)c2=O)C1(C)C (stereo not given),1,-6,-15,0,·,·
CCn1c(SCc2nc(-c3cccs3)no2)nnc1-c1ccco1,6.9*,-139,-3,0,0,7
Cc1ccc(NC(=O)c2cc(-c3ccco3)on2)cc1C,-1,-2,-68,0,·,·
COCCCn1c(=O)[nH]c2ncc(-c3cccc(F)c3)nc21,0,14,-3,0,·,·
COc1ccccc1C(CC(=O)Nc1nccs1)c1ccc2c(c1)OCO2 (stereo not given),6.6*,0,-5,0,0,13
Cc1cn2c3c(=O)n(CC(C)C)c(=O)n(C)c3nc2n1C,5.6*,13,5,0,-1,6
CC(C)CNc1nccn2c(-c3cccc(O)c3)cnc12,0,-2,-6,0,·,·
CC1=C/C(=N\NC(=O)COc2ccc(C#N)cc2)CC(C)(C)C1,-1,13,-4,0,·,·
CCc1cc(=O)[nH]c(NC2CCN(C(=O)c3cccc(N(C)C)c3)CC2)n1,0,-9,-8,0,·,·
Cc1n[nH]c(C)c1CCN(C)C1CCC(=O)N(Cc2ccccc2F)CC1 (stereo not given),2,5,-4,0,·,·
CCCN(CCC)CCCN1C(=O)C2C(C(=O)Nc3ccc(F)c(Cl)c3)C3C=CC2(O3)C1C(=O)NC1CCCC(C)C1C (stereo not given),-1,-7,2,0,·,·
COc1ccc(CCNc2nc(-c3cccs3)nc3c2ncn3CCN2CCCC2=O)cc1,-3,-1,5,0,·,·
Cc1ccc(-n2nc(C)cc2/N=C/N(C)C)cc1,5.4*,9,3,0,0,0
CC(C)n1cnc2c(Nc3ccccc3)nc(Nc3ccc(C(F)(F)F)cc3)nc21,1,9,-8,0,·,·
NC(N)=NC(N)=Nc1cccc(Cl)c1,10*!,-4,4,0,-1,-10
O=C(NC1CCCC1)C1CCC(=O)N1C1CCCCC1 (stereo not given),4,4,4,0,·,·
Cc1cc(C)nc(N2CCC(C(=O)Nc3ccc(Cl)cc3Cl)CC2)n1,9.5*,6,-9,0,0,7
O=C(C1c2ccccc2C(=O)N2CCc3ccccc3C12)N1CCN(C2CCCCC2)CC1 (stereo not given),12*,-2,4,0,0,-3
CCN(CC)S(=O)(=O)c1ccc(-c2csc(=Nc3ccc(F)cc3)n2CCc2ccc(OC)cc2)cc1,0,16,-2,0,·,·
CCN(CC)S(=O)(=O)c1cc([N+](=O)[O-])ccc1N/N=C(\C)c1ccc2c(c1)OCO2,-2,9,1,0,·,·
O=C(COc1ccc(/C=C2/NC(=O)N(c3ccccc3)C2=O)cc1Cl)Nc1ccccc1,9.0*,-6,-12,0,-1,-14
CCOc1ccccc1NC(=O)c1ccc(F)c(S(=O)(=O)N2CCN(c3ccccc3)CC2)c1,0,5,8,0,·,·
C=CCOc1ccc(C(=O)N2CCN(c3ccc(OC)cc3)CC2)cc1,6.1*,8,-8,1,0,5
Cc1cc(OCCCN2CCNCC2)ccc1[N+](=O)[O-],3,35,0,0,·,·
CCOc1ccc(C(=O)NCC2CCCN2S(=O)(=O)c2ccccc2)cc1 (stereo not given),5.6*,4,-8,0,0,-14
SMILES,GPR151 ag,MITF primary,TEAD-YAP inh,FBW7 act,GPR151 conf act,GPR119 ag
CN1CCC(=NNC(=O)c2ccc(CN3c4cccc5cccc(c45)S3(=O)=O)cc2)CC1,6.0*,2,1,0,-1,1
Cc1ccc(CSc2nnc(NC(=O)Cn3cnc4ccccc4c3=O)s2)cc1,5.0*,2,-12,0,0,1
CS(=O)(=O)N1N=C(c2ccc3nccnc3c2)CC1c1ccccc1 (stereo not given),5.0*,5,-13,0,-1,-13
CCOC(=O)c1sc(N/C(=C/C(=O)c2ccccc2)C(=O)O)cc1C,9.0*,-4,-5,0,0,3
Cc1ccc(Nc2nc3ccccc3n3c(C)nnc23)cc1,0,1,-2,0,·,·
Cc1cc(C)nc(N/N=C/c2ccccc2Br)n1,-3,-14,-20,0,·,·
Cn1nccc1Nc1nc(C(=O)NCc2cccc(C(F)(F)F)c2)cs1,8.7*,20,-9,0,0,-2
O=C(c1ccc(N2CCCCC2)c([N+](=O)[O-])c1)N1CCOCC1,0,2,-10,0,·,·
COc1cc(OC)cc(-c2nnc(SCC(=O)c3cccc([N+](=O)[O-])c3)o2)c1,7.2*,11,-3,0,-1,-16
O=C1COc2cc(-c3c(NC4CCCCC4)c(=O)c3=O)ccc2N1,14*,4,-6,0,0,-2
Oc1ccccc1CNc1cc2c(cc1Br)OCCO2,19*,10,-2,0,0,-2
CNC(=O)C(=O)NCCN1CCN(Cc2ccc(Br)cc2)CC1,7.8*,-6,8,0,-1,-5
CCCc1nc2nc(C)cc(NCc3cccc(OC)c3)n2n1,2,4,2,0,·,·
COc1ccccc1C(=O)Nc1ccccc1NC(=O)C1CCN(S(C)(=O)=O)CC1,0,4,-1,0,·,·
COc1ccccc1N1C(=O)/C(=C2/C(=O)N(C(C)=O)c3ccccc32)SC1=S,6.5*,23,-5,0,-2,-9
CCCCNC(=O)C1Cc2ccccc2CN1S(=O)(=O)c1cccs1 (stereo not given),5.7*,-1,11,0,0,-5
CCSc1sc(CC)cc1C1C(C#N)=C(N)N(N(C)C)C2=C1C(=O)CC(C)(C)C2 (stereo not given),5.5*,7,-4,0,1,0
O=C(COc1ccccc1)N1CCN(c2ccc(Nc3ccccn3)nn2)CC1,0,8,10,-1,·,·
CCCN(CCO)Cc1ccc(Cl)cc1Cl,1,-2,6,0,·,·
N#Cc1ccc(/C=N/NC(=S)NCc2ccccc2)cc1,0,8,3,0,·,·
O=C(Cn1ccc([N+](=O)[O-])n1)NCc1cccnc1,8.9*,4,14,0,-1,-6

# Source: PubChem BioAssay
